Experimental data as given in PubChem BioAssay (NCATS).
“And” between values parts separate entries of the source, which are not always exact repeats. Equal entries are not always repeated. Results filed as inconclusive are left out. Where a structure was tested more than once in an assay, its records may differ in their call. The source made the active and inactive calls. Calls follow the shape of the dose curve; as a rule, active = well fitted curve in the direction sought with a large enough effect; inconclusive = small, poorly fitted or top-dose-only effect, or another doubt; inactive = no such curve, though single readings can be large; an effect the other way counts as inactive or inconclusive.

Assay: Counterscreen qHTS for small molecule stabilizers of the endoplasmic reticulum resident proteome: GLuc-NoTag assay (AID 1508627);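 also: SH-SY5Y cells given compound then 100 nM thapsigargin to empty ER calcium; 0% = thapsigargin alone and -100% = DMSO vehicle control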
Settings: Gaussia luciferase NoTag secretion counterscreen, luminescence, thapsigargin 100 nM for final 4 h; series mostly up to 76.4 µM; activity change, negative = inhibition: at the top concentration
Method in brief: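 Luminescence of Gaussia luciferase secreted into the medium (coelenterazine, 0.07x final, unlysed cells) was the read-out. Human SH-SY5Y neuroblastoma cells constitutively secreting untagged GLuc received compound for 19 h, then 100 nM thapsigargin for 4 h.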
In the case of Oc1c(Cl)cc(Cl)c2cccnc12, the “activity change, negative = inhibition” value is reported as -7.42% (inactive). For COc1c(N2CCNC(C)C2)c(F)cc2c(=O)c(C(=O)O)cn(C3CC3)c12 (configuration not stated), the outcome was “inactive”. For CCOc1cc(N)c(Cl)cc1C(=O)NCC1CN(Cc2ccc(F)cc2)CCO1 (configuration not stated), the “activity change, negative = inhibition” value was 5.78% (inactive). In the case of CN1CCCC(n2nc(Cc3ccc(Cl)cc3)c3ccccc3c2=O)CC1 (configuration not stated), the outcome is reported as “inactive”. In the case of CNCC[C@H](Oc1cccc2ccccc12)c1cccs1, the “activity change, negative = inhibition” value is reported as -28.2% (inactive). With S=P(N1CC1)(N1CC1)N1CC1 the “activity change, negative = inhibition” value was -10.8% [at 157 µM] (inactive). For CCn1cc(C(=O)O)c(=O)c2cc(F)c(N3CCNCC3)nc21, the “activity change, negative = inhibition” value was 42.3% (inactive). In the case of CC(C)(Sc1cc(C(C)(C)C)c(O)c(C(C)(C)C)c1)Sc1cc(C(C)(C)C)c(O)c(C(C)(C)C)c1, the “activity change, negative = inhibition” value is reported as 15% (inactive).

Assay: Confirmatory qHTS for small molecule stabilizers of the endoplasmic reticulum resident proteome: Secreted ER Calcium Modulated Protein (SERCaMP) assay (AID 1508628); also: nearly all actives have a fitted effect of over 40% in size; also: potency is read from the fitted curve at half-maximal effect; as to activity change, negative = decrease: % is scaled to controls: 0 for no effect and ±100 for the full control effect
Settings: SERCaMP secreted luciferase ER calcium/proteostasis reporter; series mostly up to 76.3 µM; activity change, negative = decrease: at the top concentration
Method in brief: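 SH-SY5Y cells stably expressing GLuc-SERCaMP, treated 16 h with compound (primary 1.53, 7.67, 38.3 uM; confirmation 11 concentrations, up to 76.6 uM), then 100 nM thapsigargin for 4 h. Secreted Gaussia luciferase in medium read by coelenterazine luminescence.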
With COc1c(N2CCNC(C)C2)c(F)cc2c(=O)c(C(=O)O)cn(C3CC3)c12 (configuration not stated) the Potency was 14.1 µM (active). With CCOc1cc(N)c(Cl)cc1C(=O)NCC1CN(Cc2ccc(F)cc2)CCO1 (configuration not stated) the “activity change, negative = decrease” value was -20.2% (inactive). For CO[C@@H]1[C@@H](OC(N)=O)[C@@H](O)[C@H](Oc2ccc3c(O)c(NC(=O)c4ccc(O)c(CC=C(C)C)c4)c(=O)oc3c2C)OC1(C)C, the Potency was 35.5 µM (active). In the case of CN1CCCC(n2nc(Cc3ccc(Cl)cc3)c3ccccc3c2=O)CC1 (configuration not stated), the Potency is reported as 20 µM (active). In the case of CNCC[C@H](Oc1cccc2ccccc12)c1cccs1, the “activity change, negative = decrease” value is reported as 143% (inactive). In the case of S=P(N1CC1)(N1CC1)N1CC1, the “activity change, negative = decrease” value is reported as 22.2% [at 156 µM] (inactive). In the case of CCn1cc(C(=O)O)c(=O)c2cc(F)c(N3CCNCC3)nc21, the “activity change, negative = decrease” value is reported as 10.1% (inactive). For CC(C)(Sc1cc(C(C)(C)C)c(O)c(C(C)(C)C)c1)Sc1cc(C(C)(C)C)c(O)c(C(C)(C)C)c1, the “activity change, negative = decrease” value was 20.8% (inactive).

Assay: Cell Viability qHTS for small molecule stabilizers of the endoplasmic reticulum resident proteome (AID 1508629);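 also: compound exposure about 46 h in total before the viability read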; also: potency is read from the fitted curve at half-maximal effect; as to max response: % is scaled to controls: 0 for no effect and ±100 for the full control effect
Settings: cell viability counter-screen, 100 nM thapsigargin for final 4 h
Text: Assay Provider: Brandon K. Harvey Ph.D.
National Institute on Drug Abuse, National Institutes of Health, Baltimore, MD
Endoplasmic reticulum (ER) dysregulation is associated with human pathologies including neurodegenerative, cardiovascular, muscular, and diabetic conditions. Maintenance of ER calcium is critical for functions of the ER and its depletion can lead to loss of ER resident proteins, in a process termed exodosis. Therapeutic compounds capable of attenuating the redistribution of ER proteins under pathological conditions may slow or stop disease progression. To identify such compounds, we performed a quantitative high-throughput screen (qHTS) using the SERCaMP assay, which monitors secretion of ER resident proteins triggered by calcium depletion.
SERCaMP was initially developed as a reporter of ER calcium homeostasis using a Gaussia luciferase with a modified signal peptide and carboxy-terminus (GLuc-SERCaMP), modifications that confer secretion of the reporter in response to ER calcium depletion (Henderson et al., 2014). The assay was used to screen 9,501 compounds, including a collection of drugs approved by the FDA (US), EMA (EU), NHI (Japan), and HC (Canada) regulatory agencies (Huang et al., 2011). Since the SERCaMP reporter reflects the exodosis phenomenon (Trychta et al., 2018a), compounds identified in the screen have the potential to prevent exodosis by different mechanisms such as stabilizing ER calcium or augmenting ERS retrieval.
1. Henderson, M.J., Wires, E.S., Trychta, K.A., Richie, C.T., and Harvey, B.K. (2014). SERCaMP: a carboxy-terminal protein modification that enables monitoring of ER calcium homeostasis. Mol Biol Cell 25, 2828-2839.
2. Huang, R., Southall, N., Wang, Y., Yasgar, A., Shinn, P., Jadhav, A., Nguyen, D.T., and Austin, C.P. (2011). The NCGC pharmaceutical collection: a comprehensive resource of clinically approved drugs enabling repurposing and chemical genomics. Sci Transl Med 3, 80ps16.
3. Trychta, K.A., Back, S., Henderson, M.J., and Harvey, B.K. (2018a). KDEL Receptors Are Differentially Regulated to Maintain the ER Proteome under Calcium Deficiency. Cell Rep 25, 1829-1840 e1826.
SEQUENCE No. (1, 2, 3, etc.); […] (e.g., Cells, Incubation, Reagent, etc.); VALUE and DESCRIPTION.
1; Reagent; 5 uL; 1000 SH-SY5Y cells per wells
3; Compound; 23 nL; Control inhibitor / compound library
5; Reagent; 100 nM; Thapsigargin
7; Reagent; 5 uL; CellTiter-Glo (Promega)
8; Time; 10 min; room temperature
9; Detection; Luminescence; ViewLux imaging system
NOTES (numbers refer to sequence above)
1; SH-SY5Y human neuroblastoma cells stably expressing GLuc-SERCaMP (SH-SY5Y-GLuc-ASARTDL) cells were seeded in 1,536 well white tissue culture treated plates (Corning, Cat# 7464) in DMEM-high glucose-sodium pyruvate (ThermoFisher Scientific, Cat #10569) supplemented with 10% bovine growth serum (Hyclone), 10 U/ml penicillin (Gibco), 10 ug/ml streptomycin (Gibco), and 20 mM HEPES.
2; Assay plates were incubated for 5 hr at 37C in a humidified incubator containing 5% CO2.
3; qHTS libraries (23 nl, final concentrations of 1.53 uM, 7.67 uM, 38.3 uM) or controls (neutral control: DMSO, positive control: dantrolene) were added using a Kalypsis pin-tool Robotic System equipped with 1536 pinheads.
4; Cells were then incubated for 42 hours at 37C, 5% CO2.
5; Thapsigargin was added at 100 nM to deplete ER calcium stores.
6; Cells were incubated for 4 hr (37C, 5% CO2).
7; Cell viability was measured using the CellTiter-Glo Luminescent Cell Viability Assay (Promega). Briefly, an equal volume of reagent was added to each well. Plates were rotated for 2 min.
8; Assay plates were incubated for 10 min at room temperature.
9; Luminescence was measured using a ViewLux CCD imaging system (Perkin Elmer) equipped with clear filters.
For Oc1c(Cl)cc(Cl)c2cccnc12, the Potency was 20 µM (active). In the case of COc1c(N2CCNC(C)C2)c(F)cc2c(=O)c(C(=O)O)cn(C3CC3)c12 (configuration not stated), the max response is reported as -1.18% (inactive) and 19.6% (inactive). In the case of CCOc1cc(N)c(Cl)cc1C(=O)NCC1CN(Cc2ccc(F)cc2)CCO1 (configuration not stated), the max response is reported as -7.94% (inactive). With CO[C@@H]1[C@@H](OC(N)=O)[C@@H](O)[C@H](Oc2ccc3c(O)c(NC(=O)c4ccc(O)c(CC=C(C)C)c4)c(=O)oc3c2C)OC1(C)C the max response was 49.1% (inactive). For S=P(N1CC1)(N1CC1)N1CC1, the max response was 22.2% (inactive). For CCn1cc(C(=O)O)c(=O)c2cc(F)c(N3CCNCC3)nc21, the max response was 28.2% (inactive).

Assay: Primary qHTS for small molecule stabilizers of the endoplasmic reticulum resident proteome: Secreted ER Calcium Modulated Protein (SERCaMP) assay (AID 1508630); also: potency is read from the fitted curve at half-maximal effect; as to activity change, negative = inhibition: % is scaled to controls: 0 for no effect and ±100 for the full control effect
Settings: SH-SY5Y GLuc-SERCaMP (Gaussia luciferase released on ER calcium loss) secretion, thapsigargin, luminescence; series mostly up to 38.4 µM; activity change, negative = inhibition: at the top concentration
Method in brief: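 GLuc-SERCaMP-expressing SH-SY5Y cells, pretreated 16 h with compound, are challenged with thapsigargin to empty ER calcium stores; after 4 h, coelenterazine is added directly to the medium and luminescence is imaged.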
In the case of Oc1c(Cl)cc(Cl)c2cccnc12, the “activity change, negative = inhibition” value is reported as -58.9% (inactive). For COc1c(N2CCNC(C)C2)c(F)cc2c(=O)c(C(=O)O)cn(C3CC3)c12 (configuration not stated), the Potency was 20 µM (active). With Cc1onc(-c2ccccc2Cl)c1C(=O)N[C@@H]1C(=O)N2[C@@H]1SC(C)(C)[C@@H]2C(=O)O the “activity change, negative = inhibition” value was 5.74% (inactive). In the case of COc1cc2ncnc(Nc3cccc(Cl)c3)c2cc1OC, the Potency is reported as “inactive”. In the case of CCN1CCCC1CNC(=O)c1cc(S(N)(=O)=O)ccc1OC (configuration not stated), the Potency is reported as “inactive”. For CCOc1cc(N)c(Cl)cc1C(=O)NCC1CN(Cc2ccc(F)cc2)CCO1 (configuration not stated), the “activity change, negative = inhibition” value was 45.3% (inactive). In the case of C[C@]12C=CC(=O)C=C1CC[C@@H]1[C@@H]2C(=O)C[C@@]2(C)[C@H]1CC[C@]2(O)C(=O)CO, the Potency is reported as “inactive”. For CO[C@@H]1[C@@H](OC(N)=O)[C@@H](O)[C@H](Oc2ccc3c(O)c(NC(=O)c4ccc(O)c(CC=C(C)C)c4)c(=O)oc3c2C)OC1(C)C, the Potency was 31.6 µM (active) and inactive. For CCCCS(=N)(=O)CCC(N)C(=O)O (configuration not stated), the “activity change, negative = inhibition” value was -2.01% (inactive). With CC(C)NCC(O)c1ccc(NS(C)(=O)=O)cc1 (configuration not stated) the “activity change, negative = inhibition” value was 6.63% (inactive). With CN1CCCC(n2nc(Cc3ccc(Cl)cc3)c3ccccc3c2=O)CC1 (configuration not stated) the “activity change, negative = inhibition” value was 149% (inactive). For CC1CC2C3CCC4=CC(=O)C=C[C@]4(C)[C@@]3(F)[C@@H](O)C[C@]2(C)[C@@]1(O)C(=O)CO (some centres not stated), the Potency was “inactive”. In the case of CC(C)Cn1cnc2c(N)nc3ccccc3c21, the Potency is reported as “inactive”. For CNCC[C@H](Oc1cccc2ccccc12)c1cccs1, the Potency was “inactive”. With OCc1ccc(-c2nn(Cc3ccccc3)c3ccccc23)o1 the Potency was “inactive”. With CC1=C(C(=O)O)N2C(=O)[C@@H](NC(=O)C(N)c3ccccc3)[C@H]2SC1 (some centres not stated) the Potency was “inactive”. For Cc1ccc(S(=O)(=O)N[C@@H](Cc2ccccc2)C(=O)CCl)cc1, the Potency was “inactive”. For CC1=NN(c2ccccc2)C(=O)C1, the Potency was “inactive”. In the case of CC(C)OC(=O)C(C(=O)OC(C)C)=C1SC=CS1, the Potency is reported as “inactive”. With CC(=O)[C@H]1CC[C@H]2[C@@H]3CCC4=CC(=O)CC[C@]4(C)[C@H]3CC[C@]12C the Potency was “inactive”. With NC(=O)c1ccc2[nH]ccc2c1 the “activity change, negative = inhibition” value was 11.3% (inactive). In the case of NC1(c2ccc(-c3nc4ccn5c(=O)[nH]nc5c4cc3-c3ccccc3)cc2)CCC1, the Potency is reported as “inactive”. With O=C(O)C1CCCN(CCC=C(c2ccccc2)c2ccccc2)C1 (configuration not stated) the Potency was “inactive”. In the case of Cc1cccc(N(C)C(=S)Oc2ccc3ccccc3c2)c1, the Potency is reported as “inactive”. For N[C@@H](Cc1ccc(O)c(O)c1)C(=O)O, the “activity change, negative = inhibition” value was -28.8% (inactive). In the case of COc1cc2nc(N3CCCN(C)CC3)nc(NC3CCN(Cc4ccccc4)CC3)c2cc1OC, the Potency is reported as “inactive”. For CCN(C)C(=O)Oc1cccc([C@H](C)N(C)C)c1, the “activity change, negative = inhibition” value was 0.303% (inactive). For NC(=O)c1cccc(N)c1, the Potency was “inactive”. For CC[C@H](C)C(=O)O[C@H]1C[C@@H](C)C=C2C=C[C@H](C)[C@H](CC[C@@H]3C[C@@H](O)CC(=O)O3)[C@H]21, the Potency was “inactive”. With CCn1cc(C(=O)O)c(=O)c2cc(F)c(N3CCNCC3)nc21 the “activity change, negative = inhibition” value was -20.3% (inactive). With CC(C)(Sc1cc(C(C)(C)C)c(O)c(C(C)(C)C)c1)Sc1cc(C(C)(C)C)c(O)c(C(C)(C)C)c1 the “activity change, negative = inhibition” value was -23.2% [at 13 µM] (inactive). With O=C(N[C@H](CO)[C@H](O)c1ccc([N+](=O)[O-])cc1)C(Cl)Cl the Potency was “inactive”. For Nc1nc(N)c2nc(CNc3ccc(C(=O)NC(CCC(=O)O)C(=O)O)cc3)cnc2n1 (configuration not stated), the Potency was “inactive”. With CCN(CC)CCn1c(=O)c(Cc2ccc(OC)cc2)nc2ccccc21 the “activity change, negative = inhibition” value was 17.1% (inactive). For CNS(=O)(=O)CCc1ccc2[nH]cc(C3CCN(C)CC3)c2c1, the Potency was “inactive”.
